Laboratory results taken from PubChem BioAssay (EPA / NIEHS).
Calls of active or inactive are those of the source. Rule for the calls: active = hit-call score of the fitted dose curve at least 0.9, where 1 is the maximum; inactive = score below 0.9.

Each molecule was assayed on TIMP1, TIMP1 (gene 7076) (assay: LTEA_HepaRG_TIMP1: Life Technologies and Expression Analysis (LTEA) Assay for TIMP1 using HepaRG (AID 2283534;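 for outcome: TaqMan qRT-PCR signal normalized to ACTB GAPDH and POLR2A housekeeping genes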)). Conditions: mRNA level, 48 h; actives raise or lower the signal.
Procedure: LTEA_HepaRG is a cell based, multiplexed-readout assay that uses HepaRG, a human liver cell line, with measurements taken at 48 hours after chemical dosing on a 96-well plate.LTEA_HepaRG_TIMP1 is one of 102 assay component(s) measured in the LTEA HepaRG cell culture assay. It is a marker of Cell proliferation, survival, death.Data from the assay component LTEA_HepaRG_TIMP1 was analyzed into 1 endpoint. This assay endpoint, LTEA_HepaRG_TIMP1, was analyzed with bidirectional fitting relative to DMSO as the negative control and baseline of activity. Using a type of inducible reporter, measures of mRNA induction for gain or loss-of-signal activity can be used to understand regulation of transcription factor activity. To generalize the intended target to other relatable targets, this assay endpoint is annotated to the protease inhibitor intended target family, where the subfamily is metalloproteinase inhibitor.
A total of 1060 chemcials from the ToxCast library were tested in eight-point concentration-response experiments. Cell culture and cytotoxicity assays were conducted at Thermo Fisher Scientific's Custom Services facility (Madison, WI). A single lot of human HepaRG cells (Thermo Fisher Scientific, Frederick, MD) was used for the cell culture experiments. 96-well format collagen type I coated plates of human HepaRG cells were prepared using established methods. Briefly, cryopreserved HepaRG cells were thawed, plated at a density of approximately 100,000 cells/well in HepaRG Thaw, Plate, and General Purpose media (HPRG770, Thermo Fisher Scientific), and incubated for 48 hours. 0.5% DMSO was selected as vehicle control to balance the requisite need of DMSO in HepaRG cultures to maintain differentiation (for example, baseline metabolism, proportions of hepatocytes vs. cholangiocytes), while enabling further hepatic receptor pathway activation (for example, PXR and CAR) in response to chemical exposure. 48 hours after plating, the culture medium was replaced with HepaRG Serum-Free Incudtion Media. Cells were exposed to each test chemical in duplicate and maintained in CO2 incubators for another 48 hours. Chemical plates were thawed to room temperature and 200x concentrations of treatment groups were prepared. 8-point conentration-reponse curves were made with the highest exposure at 100 uM, followed by half-log dilutions, all in 0.5% DMSO. Each test plate contained variouse controls, induction positive controls (1mM phenobarbital), cytotoxicity positive controls ([…] aflatoxin B1), vehicle controls (0.5% DMSO), and total lysis controls (0.5% DMSO). Cell morphology images were taken using an Essen IncuCyte FLR automated microscope, with six 96-well plates imaged in about 24 minutes. Images were captured and exported and JPEG files. Spent culture media was transfered to black-well plates for the LDH assay, and remaining media was sorted at -80 C for later use. Cells were treated with RLT buffer and frozen until shipped for gene expression analysis. Total RNA was isolated from the cell suspension in 75 uL of Buffer RLT (Qiagen, Germantown, MD 20874) by Quintiles/Expression Analysis (Durham, NC) using a custom isolation procedure. Total RNA from each plate well was transferred to a preamplification plate. Fluidigm's 96.96 Dynamic ArrayTM (Fluidigm, Amsterdam, the Netherlands) technology was used for gene expression analyses by quantitative reverse transcription polymerase chain reaction (qRT-PCR, performed by Quintiles/Expression Analysis, Durham, NC)89. Standard TaqManTM Assays (Applied Biosystems/ThermoFisher Scientific, Foster City, CA) were used to assess the expression of 93 genes selected based on their selectivity and sensitivity to important hepatic receptors known to be modulated by environmental chemicals; importance in human hepatocyte functionality; and hepatotoxicity. […]

SMILES | outcome | AC50
O=c1[nH]cc(F)c(=O)[nH]1 | inactive | 
O=[N+]([O-])C(CO)(CO)CO | inactive | 
CNC(=O)[C@H]1O[C@@H](n2cnc3c(NCc4cc(Cl)ccc4OCc4cc(C)no4)ncnc32)[C@H](O)[C@@H]1N | inactive | 
CCCCCCOCCO | inactive | 
FC(F)(F)C(F)(F)C(F)(F)C(F)(F)C(F)(F)C(F)(F)CCI | inactive | 
Cc1cc(=O)[nH]c(=S)[nH]1 | inactive | 
COc1cc(S(=O)(=O)O)c(C)cc1N=Nc1c(O)ccc2cc(S(=O)(=O)O)ccc12 | inactive | 
Clc1cc(Cl)c(Cl)cc1Cl | inactive | 
CNCc1cc(F)ccc1Oc1ccc(Cl)c(Cl)c1 | inactive | 
Cc1nc(C)nc(N2C[C@@H](C)N(c3ccnc([C@@H](C)O)n3)[C@@H](C)C2)n1 | inactive | 
CC(C)c1ccc(C(=O)N=C(N)N)cc1S(C)(=O)=O | inactive | 
CCCCCCCCCCCCCO | inactive | 
CN[C@H]1CC[C@@H](c2ccc(Cl)c(Cl)c2)c2ccc(S(N)(=O)=O)cc21 | inactive | 
Cc1ccc(N(C)C)cc1 | inactive | 
C=CCOC(=O)c1ccccc1C(=O)OCC=C | inactive | 
CC(=O)OCCOCCOCCOC(C)=O | inactive | 
CCCCc1ccc2c(n1)[C@@H](c1ccc(OC)cc1C[C@H](C)C(=O)O)[C@H](C(=O)O)[C@H]2c1ccc2c(c1)OCO2 | inactive | 
Cc1ccc(C)c(O)c1C | inactive | 
CC1(C)NC(=O)NC1=O | inactive | 
CCCCN(CCCC)CCCC | inactive | 

SMILES | outcome | AC50
O=C(O)Cc1ccccc1Nc1c(Cl)cccc1Cl | inactive | 
Cc1ccc2ncccc2c1 | inactive | 
CCCCCCCCCCC | inactive | 
CCCCCCCCCCCC(=O)OC | inactive | 
CC1=C(/C=C/C(C)=C/C=C/C(C)=C/CO)C(C)(C)CCC1 | inactive | 
COc1cc(C=O)ccc1O | inactive | 
CC(=O)OC/C=C(\C)CCC=C(C)C | inactive | 
Nc1ccccc1N | inactive | 
Cc1cc(NC(=O)C(=O)O)cc(C)c1Oc1ccc(O)c2c1CCC2 | inactive | 
O=C(O)CCCCC(=O)O | inactive | 
CC(=O)Oc1ccccc1C(=O)O | inactive | 
Cc1ccc(C)c(C)c1 | inactive | 
C[C@]12C=CC(=O)C=C1CC[C@@H]1[C@@H]2C(=O)C[C@@]2(C)[C@H]1CC[C@]2(O)C(=O)CO | inactive | 
Cc1cccc([N+](=O)[O-])c1C | inactive | 
Oc1ccc2ccccc2c1N=Nc1ccccc1 |  | 10.1 µM (active)
CCCCOC(=O)CCCCCCCCC(=O)OCCCC | inactive | 
Nc1ccc(S(=O)(=O)c2ccc(N)cc2)cc1 | inactive | 
CCCCCCCCCCO |  | 12.2 µM (active)
Cc1cccc(C)c1O | inactive | 
CCCc1cc(=O)[nH]c(=S)[nH]1 | inactive | 
